# Like-named read-outs stand apart in the source and are kept apart here.
# System: PLK4
# Conditions: read-out: apparent Kd, n = 1
substance,measurement,setting,value
Lestaurtinib,potency estimated from few doses,"compound concentrations:100 nM and 1000 nM (sheet 'Lestaurtinib' of Supplementary Table 1),run:Lestaurtinib_02422_R1,Plate:MR006",56.6 nM
same,potency estimated from few doses,"compound concentrations:100 nM and 1000 nM (sheet 'Lestaurtinib' of Supplementary Table 1),run:Lestaurtinib_02422_R3,Plate:MR006",60.8 nM
same,potency estimated from few doses,"compound concentrations:100 nM and 1000 nM (sheet 'Lestaurtinib' of Supplementary Table 1),run:Lestaurtinib_02437_R1,Plate:MR007",58.1 nM
same,potency estimated from few doses,"compound concentrations:100 nM and 1000 nM (sheet 'Lestaurtinib' of Supplementary Table 1),run:Lestaurtinib_02437_R2,Plate:MR007",61.6 nM
same,potency estimated from few doses,"compound concentrations:100 nM and 1000 nM (sheet 'Lestaurtinib' of Supplementary Table 1),run:Lestaurtinib_02437_R3,Plate:MR007",41 nM
same,potency estimated from few doses,"compound concentrations:100 nM and 1000 nM (sheet 'Lestaurtinib' of Supplementary Table 1),run:Lestaurtinib_02438_R2,Plate:MR008",70.6 nM
same,potency estimated from few doses,"compound concentrations:100 nM and 1000 nM (sheet 'Lestaurtinib' of Supplementary Table 1),run:Lestaurtinib_02438_R3,Plate:MR008",67.9 nM
same,potency estimated from few doses,"compound concentrations:100 nM and 1000 nM (sheet 'Lestaurtinib' of Supplementary Table 1),run:Lestaurtinib_02443_R1,Plate:MR009",70.3 nM
same,potency estimated from few doses,"compound concentrations:100 nM and 1000 nM (sheet 'Lestaurtinib' of Supplementary Table 1),run:Lestaurtinib_02443_R2,Plate:MR009",81 nM
same,potency estimated from few doses,"compound concentrations:100 nM and 1000 nM (sheet 'Lestaurtinib' of Supplementary Table 1),run:Lestaurtinib_02443_R3,Plate:MR009",62.6 nM
same,potency estimated from few doses,"compound concentrations:100 nM and 1000 nM (sheet 'Lestaurtinib' of Supplementary Table 1),run:Lestaurtinib_02473_R3,Plate:MR010",43.1 nM
same,potency estimated from few doses,"compound concentrations:100 nM and 1000 nM (sheet 'Lestaurtinib' of Supplementary Table 1),run:Lestaurtinib_02482_R2,Plate:MR011",113 nM
same,potency estimated from few doses,"compound concentrations:100 nM and 1000 nM (sheet 'Lestaurtinib' of Supplementary Table 1),run:Lestaurtinib_02487_R1,Plate:MR012",79.1 nM
same,potency estimated from few doses,"compound concentrations:100 nM and 1000 nM (sheet 'Lestaurtinib' of Supplementary Table 1),run:Lestaurtinib_02487_R3,Plate:MR012",83.9 nM
same,potency estimated from few doses,"compound concentrations:100 nM and 1000 nM (sheet 'Lestaurtinib' of Supplementary Table 1),run:Lestaurtinib_02496_R1,Plate:MR013",78.2 nM
same,potency estimated from few doses,"compound concentrations:100 nM and 1000 nM (sheet 'Lestaurtinib' of Supplementary Table 1),run:Lestaurtinib_02496_R2,Plate:MR013",94.1 nM
same,potency estimated from few doses,"compound concentrations:100 nM and 1000 nM (sheet 'Lestaurtinib' of Supplementary Table 1),run:Lestaurtinib_02496_R3,Plate:MR013",53.6 nM
same,potency estimated from few doses,"compound concentrations:100 nM and 1000 nM (sheet 'Lestaurtinib' of Supplementary Table 1),run:Lestaurtinib_02566_R2,Plate:MR014",56 nM
same,potency estimated from few doses,"compound concentrations:100 nM and 1000 nM (sheet 'Lestaurtinib' of Supplementary Table 1),run:Lestaurtinib_02566_R3,Plate:MR014",92.7 nM
same,potency estimated from few doses,"compound concentrations:100 nM and 1000 nM (sheet 'Lestaurtinib' of Supplementary Table 1),run:Lestaurtinib_02572_R1,Plate:MR015",50.1 nM
same,potency estimated from few doses,"compound concentrations:100 nM and 1000 nM (sheet 'Lestaurtinib' of Supplementary Table 1),run:Lestaurtinib_02572_R2,Plate:MR015",77.6 nM
same,potency estimated from few doses,"compound concentrations:100 nM and 1000 nM (sheet 'Lestaurtinib' of Supplementary Table 1),run:Lestaurtinib_02577_R1,Plate:MR016",55.9 nM
same,potency estimated from few doses,"compound concentrations:100 nM and 1000 nM (sheet 'Lestaurtinib' of Supplementary Table 1),run:Lestaurtinib_02577_R3,Plate:MR016",35.1 nM
same,potency estimated from few doses,"compound concentrations:100 nM and 1000 nM (sheet 'Lestaurtinib' of Supplementary Table 1),run:Lestaurtinib_02584_R1,Plate:MR017",56.6 nM
same,potency estimated from few doses,"compound concentrations:100 nM and 1000 nM (sheet 'Lestaurtinib' of Supplementary Table 1),run:Lestaurtinib_02584_R2,Plate:MR017",79.8 nM
same,potency estimated from few doses,"compound concentrations:100 nM and 1000 nM (sheet 'Lestaurtinib' of Supplementary Table 1),run:Lestaurtinib_02584_R3,Plate:MR017",76.3 nM
same,potency estimated from few doses,"compound concentrations:100 nM and 1000 nM (sheet 'Lestaurtinib' of Supplementary Table 1),run:Lestaurtinib_02601_R3,Plate:MR018",59.1 nM
same,potency estimated from few doses,"compound concentrations:100 nM and 1000 nM (sheet 'Lestaurtinib' of Supplementary Table 1),run:Lestaurtinib_02606_R2,Plate:MR019",68.7 nM
same,potency estimated from few doses,"compound concentrations:100 nM and 1000 nM (sheet 'Lestaurtinib' of Supplementary Table 1),run:Lestaurtinib_02606_R3,Plate:MR019",58 nM
same,potency estimated from few doses,"compound concentrations:100 nM and 1000 nM (sheet 'Lestaurtinib' of Supplementary Table 1),run:Lestaurtinib_02624_R1,Plate:MR020",169 nM
same,potency estimated from few doses,"compound concentrations:100 nM and 1000 nM (sheet 'Lestaurtinib' of Supplementary Table 1),run:Lestaurtinib_02624_R3,Plate:MR020",47.2 nM
same,potency estimated from few doses,"compound concentrations:100 nM and 1000 nM (sheet 'Lestaurtinib' of Supplementary Table 1),run:Lestaurtinib_02724_R1,Plate:MR021",70.6 nM
same,potency estimated from few doses,"compound concentrations:100 nM and 1000 nM (sheet 'Lestaurtinib' of Supplementary Table 1),run:Lestaurtinib_02724_R2,Plate:MR021",57.7 nM
same,potency estimated from few doses,"compound concentrations:100 nM and 1000 nM (sheet 'Lestaurtinib' of Supplementary Table 1),run:Lestaurtinib_02724_R3,Plate:MR021",86.8 nM
same,potency estimated from few doses,"compound concentrations:100 nM and 1000 nM (sheet 'Lestaurtinib' of Supplementary Table 1),run:Lestaurtinib_02741_R1,Plate:MR023",235 nM
same,potency estimated from few doses,"compound concentrations:100 nM and 1000 nM (sheet 'Lestaurtinib' of Supplementary Table 1),run:Lestaurtinib_02741_R2,Plate:MR023",213 nM
same,potency estimated from few doses,"compound concentrations:100 nM and 1000 nM (sheet 'Lestaurtinib' of Supplementary Table 1),run:Lestaurtinib_02741_R3,Plate:MR023",215 nM
same,potency estimated from few doses,"compound concentrations:100 nM and 1000 nM (sheet 'Lestaurtinib' of Supplementary Table 1),run:Lestaurtinib_02748_R2,Plate:MR024",80.7 nM
same,potency estimated from few doses,"compound concentrations:100 nM and 1000 nM (sheet 'Lestaurtinib' of Supplementary Table 1),run:Lestaurtinib_02752_R1,Plate:MR025",93.7 nM
same,potency estimated from few doses,"compound concentrations:100 nM and 1000 nM (sheet 'Lestaurtinib' of Supplementary Table 1),run:Lestaurtinib_02752_R2,Plate:MR025",68.6 nM
same,potency estimated from few doses,"compound concentrations:100 nM and 1000 nM (sheet 'Lestaurtinib' of Supplementary Table 1),run:Lestaurtinib_02765_R1,Plate:MR026",165 nM
same,potency estimated from few doses,"compound concentrations:100 nM and 1000 nM (sheet 'Lestaurtinib' of Supplementary Table 1),run:Lestaurtinib_02766_R1,Plate:MR027",56.5 nM

# — paper PMC11062922 (Nature Chemical Biology, 2023)
